Our source for the inhibition values is PubChem BioAssay AID1259343 (VanderVen Lab, College of Veterinary Medicine, Cornell …, 2017).

Hit rate of the full screen: of about 6,200 compounds, about 2,900 (47%) were called active. The set was probably picked from earlier hits. Some of the results follow. A number with no mark means an inactive call. Rule as the data show it: active = inhibition above about 50%; inactive = the rest.

By inhibition is commonly meant the drop in the measured response relative to a control, in per cent.

The assay is described as follows: Mycobacterium tuberculosis growth inhibition, primary screen (AID 1259343). Particulars: inhibition: at 10 µM, hits give high values; outcome: 10 uM.
For the compound `O=C(NC(=S)NCc1ccccc1)C1CCCCC1`, the inhibition was -4.74%.
Then `O=C(c1cccs1)c1coc2ccc(Cl)cc2c1=O`, with 43.6%; and `CC(=O)N1CCC(NC(=O)c2ccc(Oc3ccccc3)cc2)CC1`, with 16.9%.
Turning to `CCc1cc2c(=O)n(CCC(C)C)c(=S)[nH]c2s1`, the inhibition was -39.7%.
Then `Cc1ccc(COc2ccc(/C=N\NC(=O)CN3CCCCC3)cc2)cc1`, with 83.3% (active).
Then `CN(C)c1ccc(CNC(=O)c2ccc3c(c2)CCCC3)cc1`, with -5.89%; and `COc1cccc(-c2ccc(NC(=O)C3CCCN(Cc4cnc(N(C)C)s4)C3)cc2)c1` (stereo not drawn), with 48.7%.
With `CCN(CC)S(=O)(=O)c1ccc(C(=O)Nc2nc(-c3ccccc3)cs2)cc1` the figure was 35.8%.
In the case of `Cc1cc(Oc2ccc(C(C)C)cc2)nc(SCc2ccc(F)c(F)c2)n1`, the inhibition is -1.84%.
With `c1ccc2oc(COc3ccc4c(C5CC5)noc4n3)cc2c1` the figure was 81.1% (active); with `O=[N+]([O-])c1ccc(Cl)c(S(=O)(=O)Oc2cccc3ccccc23)c1`, 20.7%.
With `O=C(O)COc1ccc2cc(Br)ccc2c1` the figure was 78.5% (active); with `CCn1cnnc1CN(C)c1ccc(-c2nc(-c3ccccc3F)no2)cn1`, 7.76%; with `O=c1c2cc(O)ccc2oc2ccc(O)cc12`, 87.5% (active).
Then `CC(C)CCc1nc(Cn2c(C(F)(F)F)ccc(C(N)=O)c2=O)cs1`, with 11.8%; and `CC(C)CNC(=O)C(=O)NCCCc1ccc(N(C)C)cc1`, with 33%; and `COc1ccc(Oc2cnn(-c3ccc(Cl)cc3)c(=O)c2Nc2ccc(C(=O)O)cc2)cc1`, with 28%.
Take `O=S(=O)(c1cccs1)n1nnc2ccccc21`: the inhibition was 52.1% (active).
With `Nc1c(S(=O)(=O)c2ccccc2)c2nc3ccccc3nc2n1-c1cccc(S(N)(=O)=O)c1` the figure was 19.5%; with `Cc1nn(C)c(C)c1C(=O)NNc1cccc(Cl)c1`, -9.93%; with `CN(C)c1cccc(Nc2nccc3c2cc(-c2ccccc2)n3C)c1`, 74.6% (active).
Then `c1csc(-c2noc(CN3CCc4sccc4C3)n2)c1`, with 46.9%; and `Cc1ccc(S(=O)(=O)NCC2COc3ccccc3C2)cc1F` (stereo not drawn), with -9.55%.
As for `Fc1ccccc1CSc1ncnc2c1nnn2Cc1ccccc1`, the inhibition is 10.4%.
With `O=C(Cc1ccc(Br)cc1)NC1CCCC1` the figure was 82.1% (active); with `Fc1ccc(F)c(-c2csc(Nc3ccc4c(c3)OCCO4)n2)c1`, 22.8%.
With `O=c1[nH]c(=S)[nH]c(O)c1N=Nc1ccc(SC(F)F)cc1` the figure was 99.5% (active).
Then `Cn1cc(C(=O)Nc2ccc(Oc3cccc(C#N)c3)cc2)ccc1=O`, with 23.5%; and `CC1CCN(C(=O)Nc2ccc(Br)cc2)CC1`, with 30.1%.
In the case of `COc1cc(NC(=O)CN2CCC(n3ccnc3)C2)ccc1Cl` (stereo not drawn), the inhibition is 85.6% (active).
With `COc1cccc(C(=O)Nc2cc(C)nn2-c2nc(C)cc(=O)[nH]2)c1OC` the figure was 101% (active); with `Cc1cc(C)c(OCC(=O)NS(=O)(=O)c2c(C)noc2C)c(C)c1`, 44%; with `CCCc1ccc(C(O)c2ncc(-c3cccc(F)c3)[nH]2)cc1` (stereo not drawn), 35.4%.
As for `O=C(C=Cc1ccc([N+](=O)[O-])cc1)c1ccc(F)cc1`, the inhibition is 25.8%.
With `Cc1cccc(CN(C)C)c1OC(=O)N(C)C` the figure was 3.93%; with `O=C(C=Cc1ccc(F)cc1)NCc1ccco1`, 29.9%.
With `O=C(COc1ccc(F)cc1Br)NCCOc1ccc(Cl)cc1` the figure was 77.7% (active); with `N#Cc1ccccc1Cn1nnc(-c2ccccc2)n1`, -34.2%.
With `CSC1(CNc2ccc(Br)cn2)CCOCC1` the figure was 57.5% (active); with `O=C(O)C1CCCN1S(=O)(=O)c1cccs1` (stereo not drawn), -0.47%.
In the case of `Cn1ccsc1=NC(=O)CCN1c2ccccc2Sc2ccccc21`, the inhibition was -5.61%.
With `CCOc1cc(C(=O)Nc2cc(C)nn2-c2nc(C)c(CC)c(=O)[nH]2)cc(OCC)c1OCC` the figure was -22.4%.
Then `O=C(O)c1cc(-c2ccc(F)cc2)nc2cc(-c3ccccc3)nn12`, with 67.1% (active); and `NC(=O)c1ccc2nc(-c3ccc(Oc4ccc(Cl)cc4)cc3)[nH]c2c1`, with 64.4% (active); and `CC(C)c1nc2c(c(=O)c3ccccc3n2C)c(=O)n1-c1ccccc1`, with -10.5%.
Then `CC1Cc2cc(-c3cc(C(=O)O)no3)ccc2O1` (stereo not drawn), with 27.8%; and `Cc1ccc(NC(=O)CN2CCc3ccccc32)cc1F`, with 54.7% (active).
For `Oc1ccc(Cl)cc1Sc1cc(Cl)ccc1O`, the inhibition was 101% (active).
`CC1(C)CC2CC(C)(CN2C(=S)NC(=O)c2cccs2)C1` (stereo not drawn): the inhibition was 96.2% (active).
On to `CCC1c2ccsc2CCN1CC(=O)Nc1ccccc1C#N` (stereo not drawn), for which the inhibition was 39.9%.
Then `CCOc1c(Br)cc(C=CC(=O)c2ccc(F)cc2)cc1OC`, with -23.1%; and `CN(C)CCCNc1cc(C(C)(C)C)nc2c(-c3ccccc3)cnn12`, with 74% (active).
With `Nc1ncc(Cc2cc(Cl)ccc2Cl)s1`, the inhibition was -17.2%.
Consider `Cc1cccc(-c2ccc(NC(=O)C3CCN(Cc4cnc(N(C)C)s4)CC3)cc2)c1`, for which the inhibition is 88.2% (active).
For the compound `Clc1ccc(CN2CCN(Cc3cnc(CC4CCCC4)[nH]3)CC2)cc1`, the inhibition was 84.3% (active).
Regarding `COc1cccc2c1OC(c1ccccn1)N1N=C(c3ccccc3)CC21` (stereo not drawn), the inhibition is -22.4%.
Turning to `Cc1ccc(CNC(=O)c2ccc(Br)o2)cc1F`, the inhibition is 16.3%.
With `Oc1cccc(OCc2cccc(C(F)(F)F)c2)c1` the figure was 89.2% (active); with `FC(F)(F)c1ccc(NCc2csc(-c3ccco3)n2)cc1`, 89.6% (active); with `CCCCNC(=S)N(C)N=Cc1sccc1C`, 29%.
Then `N#CC(C#N)=NNc1ccc(F)cc1`, with 91.2% (active).
Then `CCCC(C)C1(CC)C(=O)NC(=S)NC1=O` (stereo not drawn), with 32.6%; and `CCC1CCc2sc(C(=O)O)cc2C1` (stereo not drawn), with 85.9% (active).
With `C=CCSc1nnc(Nc2ccc(Oc3ccccc3)cc2)s1`, the inhibition result is “inactive”.
With `CC(=O)C1=C(O)CC(c2ccccc2)SC1=Nc1ccccc1` (stereo not drawn) the figure was 57.6% (active); with `Cc1c(C(=O)NC(C)c2cccc(Cl)c2)oc2c1C(=O)CCC2` (stereo not drawn), 1.37%.
With `CC(C)c1ccc(C(=O)Nc2sccc2C(=O)N2CCCC2)cc1` the figure was 16.5%.
With `COc1ccccc1OCCCOc1ccccc1F` the figure was 80% (active).
